Experimental data as given in PubChem BioAssay (EPA / NIEHS).
Calls of active or inactive are those of the source. Rule for the calls: active = hit-call score of the fitted dose curve at least 0.9, where 1 is the maximum; inactive = score below 0.9.

experiment: UKN2_HCS_IMR90_neural_migration: University of Konstanz (UKN) Leist Lab Neural Crest Cell Migration Assay in human induced IMR90 Pluripotent Stem Cells (UKN2) (AID 2284204); settings: actives raise or lower the signal
Description: UKN2_HCS_IMR90 is a cell-based, multiplexed-readout assay screening for neural crest cell migration and cell viability that uses IMR90 (neural crest cells differentiated from iPSC), a human embryo cell line, with measurements taken at […] after chemical dosing in a microplate: 96-well plate. UKN2, also known as cMINC, is an assay that uses IMR90 cells (neural crest cells differentiated from iPSC) as a model of neural crest cell migration. 24 hr after cell seeding, cell migration was initiated and proceeded for 24 hr. Then, chemical was applied, and after 24 hr of exposure migration and viability were assessed using high-content imaging of cells stained with calcein-AM and Hoechst H-33342.UKN2_HCS_IMR90_neural_migration is an assay component measured from the UKN2_HCS_IMR90 assay. It is designed to make measurements of neural crest cell migration, a form of morphology reporter, as detected with Fluorescence intensity signals by HCS Fluorescent Imaging.The assay endpoint UKN2_HCS_IMR90_neural_migration was analyzed with bidirectional fitting relative to DMSO as the negative control and baseline of activity. Using a type of morphology reporter, gain or loss-of-signal activity can be used to understand developmental effects. To generalize the intended target to other relatable targets, this assay endpoint is annotated to the neurodevelopment intended target family, where the subfamily is neural crest cell migration.
The wells are coated with PLO/laminin/fibronectin. Then, silicone stoppers are placed into the wells of a 96-well plate. Cells are seeded around the stoppers and allowed to attach for 24 hours. Day 0: The silicone stoppers are removed and the medium is replaced with pre-warmed, fresh N2-S medium containing the cytokines EGF and FGF. Cells are allowed to migrate into the cell free area. Day 1: 25 ul of the 5x concentrated toxicants are added to the wells. The cells plus toxicants are incubated for 24 h. Day 2: Cells are stained with calcein-AM and Hoechst (H-33342) for 30 min before imaging with a high content imaging microscope. Quantification of migration and viability is done by high content imaging analysis.

Compound	outcome	AC50
CN1CC[C@]23c4c5ccc(O)c4O[C@H]2[C@@H](O)C=C[C@H]3[C@H]1C5	inactive	–
CN[C@@H](C)Cc1ccccc1	inactive	–
CCOP(=O)(OCC)SCSC(C)(C)C	inactive	–
CCOP(=O)(Oc1cnc(C(C)(C)C)nc1)OC(C)C (stereo not given)	inactive	–
CP(=O)(O)CCC(N)C(=O)O (stereo not given)	inactive	–
[CH3][Sn]([CH3])([CH3])[Cl]	–	7.88 µM (active)
CNC1(c2ccccc2Cl)CCCCC1=O (stereo not given)	inactive	–
Cn1nc(C(F)(F)F)c(CS(=O)(=O)C2=NOC(C)(C)C2)c1OC(F)F	inactive	–
[CH3][Hg][Cl]	–	5 µM (active)
CC(=O)[O-].CC(=O)[O-].O.O.O.[Pb+2]	–	32.8 µM (active)
CNC(C)Cc1ccc2c(c1)OCO2 (stereo not given)	inactive	–
O=[As](O)(O)O	inactive	–
CCOP(=O)(OCC)SCSCC	inactive	–
C[n+]1ccc(-c2ccccc2)cc1	inactive	–
O=C1N[C@@H]2C(=C[C@H](O)[C@@H](O)[C@H]2O)c2cc3c(c(O)c21)OCO3	–	0.047 µM (active)
CC1(C)[C@H](C=C(Cl)Cl)[C@H]1C(=O)OCc1c(F)c(F)cc(F)c1F	inactive	–
CC1(C)C(C=C(Cl)c2ccc(Cl)cc2)C1C(=O)OC(C#N)c1ccc(F)c(Oc2ccccc2)c1 (stereo not given)	inactive	–
CN1CC=C(c2ccccc2)CC1	inactive	–

Compound	outcome	AC50
C/C(=C/C=C/[C@@H](C)C(=O)O)[C@H]1CN[C@H](C(=O)O)[C@H]1CC(=O)O	inactive	–
C[n+]1ccc(-c2cc[n+](C)cc2)cc1	inactive	–
CC(=O)[O-].[Tl+]	inactive	–
CCOP(=S)(OCC)SCS(=O)C(C)(C)C (stereo not given)	inactive	–
CC1(C)C(C=C(Cl)Cl)[C@H]1C(=O)O[C@H](C#N)c1cccc(Oc2ccccc2)c1 (stereo not given in full)	inactive	–
Brc1ccc(Oc2ccc(Br)cc2Br)c(Br)c1	inactive	–
CCOP(=O)(OCC)OC(Cl)C(Cl)(Cl)Cl (stereo not given)	inactive	–
[Cd+2].[Cl-].[Cl-]	–	0.88 µM (active)
CC1(C)C(C=C(Cl)Cl)C1C(=O)O[C@H](C#N)c1cccc(Oc2ccccc2)c1 (stereo not given in full)	inactive	–
CC1(C)[C@H](C(=O)O[C@H](C#N)c2cccc(Oc3ccccc3)c2)[C@@H]1C=C(Br)Br	inactive	–
Clc1cc(Cl)c(-c2cc(Cl)c(Cl)c(Cl)c2Cl)cc1Cl	–	5.57 µM (active)
[O-][Cl+3]([O-])([O-])O	inactive	–
CC(C)CC(C)c1sccc1NC(=O)c1cn(C)nc1C(F)(F)F (stereo not given)	–	65.6 µM (active)
COC(=O)[C@H]1[C@@H](OC(=O)c2ccccc2)C[C@@H]2CC[C@H]1N2C	inactive	–
Brc1ccc(Oc2cc(Br)c(Br)cc2Br)c(Br)c1	inactive	–
CC(=O)Oc1ccc2c3c1O[C@H]1[C@@H](OC(C)=O)C=C[C@H]4[C@@H](C2)N(C)CC[C@@]341	inactive	–
COP(=O)(OC)SCN1C(=O)c2ccccc2C1=O	inactive	–
